Screening data deposited in PubChem by Sanford-Burnham Center for Chemical Genomics.
TIM10 inh: TIM10 yeast growth inhibition | inhibition, % at 10 µM | S. cerevisiae TIM10 strain growth, BacTiter-Glo luminescence, 24 h | actives 1.4% (n = 330,000) | AID 463195;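 active means inhibition of 40% or more at the single tested concentration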;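 further: wild-type TIM10 isogenic control strain grown at permissive 25 °C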
NALP1 yeast inh: NALP1 inhibition; S. cerevisiae NALP1/ASC/caspase-1 growth, X-gal OD620, 72 h; inhibition, % at 10 µM; actives 0.61% (n = 280,000); in the data active means inhibition mostly above about 24%, no sharp cut-off; inactive means mostly below about 32%
tim23-1 inh: growth inhibitors of tim23-1 mutant yeast; S. cerevisiae tim23-1 growth, BacTiter-Glo luminescence, 24 h; inhibition, % at 20 µM; actives 1.3% (n = 330,000);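 active means growth inhibition of the mutant yeast at or above 50%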;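 further: temperature-sensitive mutant grown at 25 °C; plate controls were DMSO-treated mutant yeast for no effect and medium wells lacking yeast for full effect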
NLRP3 yeast inh: blocks the NALP3 inflammasome reconstituted in yeast; Yeast reconstituted NLRP3/ASC/caspase-1, beta-gal luminescence, 24 h; inhibition, % at 10 µM; actives 0.39% (n = 330,000); AID 2825;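 active means inhibition of 50% or more; inactive means inhibition below 50%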;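 further: plate controls were induced DMSO wells for no effect and uninduced yeast grown without galactose for full effect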
tim10-1 inh: tim10-1 yeast growth inhibition; S. cerevisiae tim10-1 ts strain growth, BacTiter-Glo, 24 h; inhibition, % at 20 µM; actives 2.2% (n = 330,000);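 active means inhibition of at least 40%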;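 further: mutant grown at 25 °C; 0% = DMSO wells with yeast and 100% = wells holding no yeast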
tim10-1 confirm: tim10-1 yeast growth inhibition, confirmed; shares compounds with tim10-1 inh; S. cerevisiae tim10-1 ts strain growth, BacTiter-Glo, 24 h; actives 56% (n = 7,400); inhibition, % at 20 µM;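 active means inhibition of yeast growth at or above a set limit in either of two repeat tests at 20 µM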;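 further: tim10-1 mutant grown at permissive 25 °C to find synthetic lethal compounds; 0% = DMSO yeast wells and 100% = medium wells without yeast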
TIM10 conf: TIM10 yeast growth inhibition, confirmed. shares compounds with TIM10 inh. S. cerevisiae tim10 strain growth, BacTiter-Glo luminescence, 24 h. inhibition, % at 10 µM. actives 63% (n = 4,600);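 active means inhibition of yeast growth at or above a set limit in either of two replicates at 10 µM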;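 further: this counterscreen used the strain with wild-type TIM10; 0% = yeast with DMSO and 100% = medium wells lacking yeast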
* hit, by the source's call; i = inactive; . = no result shown. This is a sample that favours compounds with a hit; in the whole collection about 4.1% have one here.

SMILES	TIM10 inh	NALP1 yeast inh	tim23-1 inh	NLRP3 yeast inh	tim10-1 inh	tim10-1 confirm	TIM10 conf
CCCCCC1CC(CC(=O)Nc2nncs2)C(=O)O1 (stereo unspecified)	45*	18	44	10	40	37*	31*
O=S(=O)(c1ccc2[nH]c3c(c2c1)CCCC3)N1CCCCC1	41*	-3	49	6	40*	28	34*
O=C(COc1ccc2ccccc2c1)Nc1ccc(S(=O)(=O)N2CCCCCC2)cc1	46*	-55	14	1	41*	37*	-11
CCCN(CCC)CCNC(=O)C1(O)c2ccccc2NC(=O)N1c1cccc(OC)c1 (stereo unspecified)	8	18	5	26	7	.	.
Cc1ccc(NC(=O)CC2SC(=O)N(c3ccccc3)C2=O)cc1 (stereo unspecified)	41*	-55	46	1	49*	42*	-9
CCOC(=O)C1Nc2c(F)cc(C)cc2C2c3ccccc3CC12 (stereo unspecified)	46*	.	47	49	49*	55*	59*
CC(Oc1ccc2c(c1)oc(=O)c1ccccc12)C(=O)NCCN1CCOCC1 (stereo unspecified)	3	6	-3	0	5	.	.
Cc1nnnn1/C(=C\c1ccccc1)C(=O)OCC(=O)N(C)C1CCS(=O)(=O)C1 (stereo unspecified)	0	-2	11	16	18	.	.
COc1ccc(-c2nncnn2)cc1	89*	8	42	-3	84*	79*	21
O=C(NCCCn1ccnc1)C1CCN(S(=O)(=O)c2ccc(F)cc2)CC1	-6	14	-3	8	2	.	.
COc1ccc2cc(C(=O)N3CCN(c4ccccc4F)CC3)[nH]c2c1	6	2	21	16	23	.	.
NC(=O)/C=C/C(=O)Nc1ccc(Cl)cc1	55*	79*	34	14	61*	61*	56*
CCOC(=O)N1CCN(C(=O)c2ccc(OC)cc2)CC1	15	0	-5	-4	8	.	.
C=C(c1ccccc1Cl)[n+]1ccccc1	3	8	1	10	9	.	.
CCOC(=O)C1CN(S(=O)(=O)c2ccccc2)c2cc(S(=O)(=O)CC)ccc2O1 (stereo unspecified)	8	9	6	15	27	.	.
COc1ccccc1/C=N\NC(=O)c1c(C)nc2ccc(Cl)cn12	4	3	14	14	8	.	.
Clc1ccc(CNCc2cccs2)c(Cl)c1	-14	23	-1	-14	10	.	.
COC(=O)c1ccc(NC(=O)CCN2C(=O)C3CC=CCC3C2=O)cc1 (stereo unspecified)	4	.	0	25	8	.	.
CC(c1nnnn1C(C)(C)C)N(Cc1cccnc1)Cc1ccccc1Cl (stereo unspecified)	42*	12	31	8	50*	34*	32*
COc1ccc2[nH]cc(/C=C/C(=O)c3ccccc3)c2c1	71*	6	37	22	61*	52*	74*
O=C(c1ccc(-c2ccc([N+](=O)[O-])cc2)o1)N1CCCCC1	40*	5	33	-18	54*	46*	25
Cc1cccc(C)c1NC(=O)Cn1c(=O)c(N2CCCCC2)c(N)n(C)c1=O	-13	.	-20	16	-7	.	.
Clc1ccc2c(c1)C(c1cccs1)=NNC(c1cccnc1)=N2	2	-12	13	8	2	.	.
O=C(/C=C/c1c[nH]c2ccccc12)c1ccccc1	53*	47	18	40	45*	37*	-16
COc1ccc(/C=C2\C(=O)ON=C2c2ccccc2)cc1	6	2	42	14	31	.	.
SMILES	TIM10 inh	NALP1 yeast inh	tim23-1 inh	NLRP3 yeast inh	tim10-1 inh	tim10-1 confirm	TIM10 conf
COc1ccccc1/C=C1\SC(=S)N(CCC(=O)N2CCCCC2CCO)C1=O (stereo unspecified)	16	2	34	12	42*	9	.
COc1ccc2c(c1)C(c1cccs1)=NNC(c1ccncc1)=N2	14	-4	28	25	-13	.	.
C(=N\Nc1nc(Nc2ccccc2)nc(N2CCCCC2)n1)/c1ccco1	48*	-6	47	20	50*	31	37*
O=C1S/C(=C\c2ccc(Cl)cc2)C(=O)N1CCn1cnnn1	43*	13	37	23	43*	35*	18
CC(C)NC(=O)N(C)C[C@H]1Oc2ccc(NC(=O)c3ccncc3)cc2C(=O)N([C@H](C)CO)C[C@@H]1C	-6	.	-14	2	1	.	.
C/C(=N\NC(=S)NC(C)C)c1ccc2c(c1)OCCO2	41*	7	40	22	43*	19	8
COc1ccccc1C1Nc2cccc3cccc(c23)N1	9	11	26	12	21	.	.
COc1ccc(CCn2c(=O)c3cccnc3n(Cc3ccc([N+](=O)[O-])cc3)c2=O)cc1OC	.	-19	.	.	.	.	.
CCOC(=O)C(C(=O)OCC)c1cc(Br)c2noc3c2c1C(=O)c1ccccc1-3	44*	28	46	17	42*	39*	27
C[C@H]1CCC[C@]2(C)C[C@H]3OC(=O)C(CN4CCCCCC4)[C@H]3C=C12 (stereo partly specified)	42*	13	44	25	44*	41*	49*
COc1cc(OC)c(C(=O)Oc2ccc3c(c2)OCO3)cc1OC	6	22	17	8	20	.	.
CCN1C(=NCCOC)N[C@@H](c2ccccc2)[C@H](C(=O)OC)[C@H]1C	0	.	5	10	3	.	.
COc1ccc(-c2nc(N)nc(C(F)(F)F)c2-c2cscn2)c(O)c1	-5	.	4	5	-12	.	.
CCC(C)c1ccc(OCc2ccc(C(=O)O)o2)cc1 (stereo unspecified)	4	15	-7	19	-10	.	.
CN1C(=O)C(O)(CC(=O)c2cccc(-n3cccc3)c2)c2ccccc21 (stereo unspecified)	46*	1	30	-6	51*	38*	29
Cc1ccc(OCC(=O)N2CCC(C)CC2)c([N+](=O)[O-])n1	5	.	8	11	-3	.	.
CCN(CC)CCN(C(=O)c1ccc(S(=O)(=O)N(C)C2CCCCC2)cc1)c1nc2ccc(OC)cc2s1	48*	10	42	19	59*	42*	38*
